# Records with an inconclusive call do not appear. Active and inactive are the calls of the source. How the source made its calls, unless noted: active means hit-call score of the fitted dose curve at least 0.9, where 1 is the maximum; inactive means score below 0.9.
# Assays:
# [1] = molecular target: Retinoic acid receptor RXR-alpha (Homo sapiens) (UniProt P19793); assay: ATG_RXRa_TRANS: Attagene TRANS-FACTORIAL HepG2 Assay for human Retinoid X Receptor alpha (RXRa) (AID 2283012; active means hit-call score of the fitted dose curve at least 0.9, where 1 is the maximum)
# Summary of the method: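 TRANS format reporting activity of exogenous RXRa-Gal4 chimera in transiently transfected HepG2, 24 h exposure. Reporter transcripts quantified by RT-PCR with capillary electrophoresis, with gain of signal scored relative to DMSO.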
# [2] = read-out: Interleukin-1 alpha (IL1a), IL1A (gene 3552); assay: BSK_BE3C_IL1a: BioMAP Diversity Plus: BE3C Assay for Interleukin-1 alpha (IL1a) Biomarker Activity (AID 2283016); conditions: primary human bronchial epithelial cells; actives raise or lower the signal
# Summary of the method: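 IL-1a measured by ELISA after 24 h treatment of human primary bronchial epithelial cells, with gain or loss of signal fitted versus DMSO. Parallel cultures stained with SRB gauge overt cytotoxicity.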
# [3] = read-out: Monocyte Chemoattractant Protein-1 (MCP1), CCL2 (gene 6347); assay: BSK_3C_MCP1: BioMAP Diversity Plus: 3C Assay for Monocyte Chemoattractant Protein-1 (MCP1) Biomarker Activity (AID 2283017); conditions: primary human endothelial cells (HUVEC); actives raise or lower the signal
# Summary of the method: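 MCP-1 was measured by ELISA 24 h after dosing in primary HUVEC 3C cultures and fitted in both directions relative to DMSO; cytotoxicity was checked by SRB total-protein staining in parallel wells.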
# [4] = read-out: Monocyte Chemoattractant Protein-1 (MCP1), CCL2 (gene 6347); assay: BSK_4H_MCP1: BioMAP Diversity Plus: 4H Assay for Monocyte Chemoattractant Protein-1 (MCP1) Biomarker Activity (AID 2283018); conditions: primary human endothelial cells (HUVEC); actives raise or lower the signal
# Summary of the method: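 ELISA of MCP-1 (CCL2) 24 h after chemical dosing of HUVEC in the BioMAP 4H system. Gain or loss versus DMSO fitted; parallel SRB staining (560 nm) tracked overt cytotoxicity.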
# [5] = read-out: Human Leukocyte Antigen - DR isotype (HLADR), HLA-DRA (gene 3122); assay: BSK_3C_HLADR: BioMAP Diversity Plus: 3C Assay for Human Leukocyte Antigen - DR isotype (HLADR) Biomarker Activity (AID 2283019); conditions: primary human endothelial cells (HUVEC); actives raise or lower the signal;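 on outcome: ELISA of cell-surface HLA-DR on HUVEC 24 h after dosing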
# Summary of the method: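 Bidirectional fitting against DMSO was applied to the HLA-DR ELISA signal from human umbilical vein endothelial cells, 24 h post-dose. Cytotoxicity came from parallel SRB total-protein staining; 3C proliferation was counted by SRB at 48 h.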
# [6] = read-out: Interleukin-8 (IL8), CXCL8 (gene 3576); assay: BSK_3C_IL8: BioMAP Diversity Plus: 3C Assay for Interleukin-8 (IL8) Biomarker Activity (AID 2283020); conditions: primary human endothelial cells (HUVEC); actives raise or lower the signal
# Summary of the method: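 IL-8 was measured by ELISA in HUVEC cultures 24 h after chemical dosing, with gain or loss of signal fitted relative to DMSO. Parallel SRB total-protein staining tracked overt cytotoxicity.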
# [7] = molecular target: human Retinoid X Receptor beta (RXRb), RXRB (gene 6257) (UniProt P28702); assay: ATG_RXRb_TRANS: Attagene TRANS-FACTORIAL HepG2 Assay for human Retinoid X Receptor beta (RXRb) (AID 2283013; active means hit-call score of the fitted dose curve at least 0.9, where 1 is the maximum)
# Summary of the method: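 Readout is reporter transcript induction after 24 h dosing. It is measured by RT-PCR of total RNA followed by fluorescent capillary electrophoresis. HepG2 liver cells carry transfected multiple reporter units driven by an exogenous RXRb-Gal4 fusion; activity is relative to DMSO.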
# [8] = molecular target: human Thyroid Receptor alpha (THRa1), THRA (gene 7067) (UniProt P10827); assay: ATG_THRa1_TRANS: Attagene TRANS-FACTORIAL HepG2 Assay for human Thyroid Receptor alpha (THRa1) (AID 2283014; active means hit-call score of the fitted dose curve at least 0.9, where 1 is the maximum)
# Summary of the method: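 Transcripts from GAL4-UAS-driven reporters, measured after 24 h compound exposure by RT-PCR plus capillary electrophoresis of 6-FAM-labeled fragments, were fitted for gain of signal relative to DMSO. Cells: transiently transfected HepG2 expressing NR-Gal4 chimeras.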
# [9] = read-out: E-selectin (Homo sapiens) (UniProt P16581); assay: BSK_3C_Eselectin: BioMAP Diversity Plus: 3C Assay for Eselectin Biomarker Activity (AID 2283015); conditions: primary human endothelial cells (HUVEC); actives raise or lower the signal;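 on outcome: cell surface E-selectin protein quantified by ELISA 24 h after dosing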
# Summary of the method: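 E-selectin ELISA readout, fitted bidirectionally relative to DMSO, taken 24 h post-dosing in HUVEC cultures of the 3C system. Overt cytotoxicity tracked with sulforhodamine B staining of parallel wells.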
# Sequence of human Retinoid X Receptor beta (RXRb), RXRB (gene 6257) (P28702 whole entry, looked up, the tested form may be a part): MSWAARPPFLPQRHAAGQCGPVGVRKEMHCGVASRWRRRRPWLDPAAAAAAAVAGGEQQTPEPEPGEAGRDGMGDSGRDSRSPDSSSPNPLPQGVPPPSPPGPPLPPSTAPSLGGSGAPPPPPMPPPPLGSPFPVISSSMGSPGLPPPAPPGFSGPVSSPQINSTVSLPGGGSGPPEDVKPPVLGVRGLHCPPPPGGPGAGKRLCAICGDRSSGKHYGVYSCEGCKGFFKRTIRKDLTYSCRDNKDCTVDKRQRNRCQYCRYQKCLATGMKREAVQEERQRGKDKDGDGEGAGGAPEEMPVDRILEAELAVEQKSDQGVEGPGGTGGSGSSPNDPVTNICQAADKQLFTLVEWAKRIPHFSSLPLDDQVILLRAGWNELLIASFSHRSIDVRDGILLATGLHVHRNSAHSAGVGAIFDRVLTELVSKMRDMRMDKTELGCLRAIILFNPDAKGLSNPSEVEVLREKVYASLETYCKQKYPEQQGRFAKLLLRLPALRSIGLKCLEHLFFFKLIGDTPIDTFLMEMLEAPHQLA
# Sequence of E-selectin (Homo sapiens) (P16581 whole entry, looked up): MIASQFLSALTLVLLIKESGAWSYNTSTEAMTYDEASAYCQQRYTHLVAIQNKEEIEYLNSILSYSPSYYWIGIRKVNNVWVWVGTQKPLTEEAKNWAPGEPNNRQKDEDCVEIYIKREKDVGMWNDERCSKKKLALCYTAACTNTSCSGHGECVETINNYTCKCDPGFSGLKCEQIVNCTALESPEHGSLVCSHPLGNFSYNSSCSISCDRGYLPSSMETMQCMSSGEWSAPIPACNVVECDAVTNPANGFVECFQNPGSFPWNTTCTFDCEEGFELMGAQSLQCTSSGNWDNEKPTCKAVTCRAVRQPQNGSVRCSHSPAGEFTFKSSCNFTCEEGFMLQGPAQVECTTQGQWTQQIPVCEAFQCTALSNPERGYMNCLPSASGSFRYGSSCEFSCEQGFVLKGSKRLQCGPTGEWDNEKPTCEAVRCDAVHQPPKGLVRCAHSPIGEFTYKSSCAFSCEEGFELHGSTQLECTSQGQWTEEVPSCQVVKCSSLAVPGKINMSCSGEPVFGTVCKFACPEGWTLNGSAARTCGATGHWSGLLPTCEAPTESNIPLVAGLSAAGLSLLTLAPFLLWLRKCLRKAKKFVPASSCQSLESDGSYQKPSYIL
# Sequence of Retinoic acid receptor RXR-alpha (Homo sapiens) (P19793 whole entry, looked up, the tested form may be a part): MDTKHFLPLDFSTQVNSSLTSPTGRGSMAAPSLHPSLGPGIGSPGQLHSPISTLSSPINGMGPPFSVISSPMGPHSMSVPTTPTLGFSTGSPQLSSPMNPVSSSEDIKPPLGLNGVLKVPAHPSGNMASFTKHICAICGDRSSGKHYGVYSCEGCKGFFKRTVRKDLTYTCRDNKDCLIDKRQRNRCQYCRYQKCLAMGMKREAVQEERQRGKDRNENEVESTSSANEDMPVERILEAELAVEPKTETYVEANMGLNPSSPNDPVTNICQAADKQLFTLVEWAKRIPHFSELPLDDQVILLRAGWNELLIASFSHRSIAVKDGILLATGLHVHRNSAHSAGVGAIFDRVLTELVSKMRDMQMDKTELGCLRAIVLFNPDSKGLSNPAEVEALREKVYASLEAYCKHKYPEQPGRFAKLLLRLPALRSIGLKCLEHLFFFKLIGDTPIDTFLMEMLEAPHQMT
# Sequence of human Thyroid Receptor alpha (THRa1), THRA (gene 7067) (P10827 whole entry, looked up, the tested form may be a part): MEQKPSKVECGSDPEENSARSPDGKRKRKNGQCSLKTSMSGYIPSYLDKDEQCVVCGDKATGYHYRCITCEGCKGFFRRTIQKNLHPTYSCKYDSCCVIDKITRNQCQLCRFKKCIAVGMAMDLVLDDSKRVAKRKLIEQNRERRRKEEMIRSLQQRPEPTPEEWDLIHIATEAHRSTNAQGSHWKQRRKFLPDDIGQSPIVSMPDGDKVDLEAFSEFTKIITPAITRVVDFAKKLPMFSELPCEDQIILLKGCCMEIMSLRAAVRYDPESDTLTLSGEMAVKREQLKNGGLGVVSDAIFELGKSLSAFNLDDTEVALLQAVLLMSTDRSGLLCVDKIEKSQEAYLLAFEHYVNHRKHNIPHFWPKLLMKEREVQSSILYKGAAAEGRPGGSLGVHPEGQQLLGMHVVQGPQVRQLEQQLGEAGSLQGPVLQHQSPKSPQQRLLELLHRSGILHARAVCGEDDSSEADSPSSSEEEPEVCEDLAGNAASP
structure (smiles),measurement,setting,value
N=C(N)c1ccc(OCCCCCOc2ccc(C(=N)N)cc2)cc1,outcome,[1],inactive
same,outcome,[2],inactive
same,outcome,[3],inactive
same,outcome,[4],inactive
same,AC50,[5],10.1 µM (active)
same,AC50,[6],12.3 µM (active)
O=C1c2ccccc2C(=O)c2c(O)c(O)cc(O)c21,outcome,[7],inactive
same,AC50,[8],21.4 µM (active)
O=C1OC(=O)C(F)(F)C1(F)F,outcome,[1],inactive
same,outcome,[8],inactive
Cc1ccc(N=Nc2c(O)ccc3ccccc23)c(C)c1,outcome,[7],inactive
same,outcome,[8],inactive
same,outcome,[2],inactive
same,outcome,[3],inactive
same,outcome,[4],inactive
same,AC50,[5],14.8 µM (active)
same,outcome,[6],inactive
Oc1ccc(Cc2ccccc2O)cc1,outcome,[1],inactive
same,outcome,[8],inactive
same,outcome,[2],inactive
same,outcome,[3],inactive
same,outcome,[4],inactive
same,outcome,[5],inactive
same,outcome,[6],inactive
NC(C(F)(F)F)C(F)(F)F,outcome,[8],inactive
CCCCc1oc2ccccc2c1C(=O)c1cc(I)c(OCCN(CC)CC)c(I)c1,outcome,[1],inactive
same,outcome,[7],inactive
same,AC50,[2],17.1 µM (active)
same,AC50,[3],21.6 µM (active)
same,AC50,[4],15.1 µM (active)
same,AC50,[5],9.35 µM (active)
same,AC50,[6],17.7 µM (active)
c1cc[nH]c1,outcome,[7],inactive
COc1cc(OC)nc(NC(=O)NS(=O)(=O)Nc2ccccc2C(=O)N(C)C)n1,outcome,[9],inactive
same,outcome,[2],inactive
same,outcome,[3],inactive
same,outcome,[4],inactive
same,outcome,[5],inactive
same,outcome,[6],inactive
CN(C)CCOC(c1ccccc1)c1ccccc1,outcome,[1],inactive
same,outcome,[8],inactive
same,outcome,[2],inactive
same,outcome,[3],inactive
same,AC50,[4],0.351 µM (active)
same,outcome,[5],inactive
same,outcome,[6],inactive
COC(=O)C(F)(F)C(F)(F)C(F)(F)F,outcome,[1],inactive
same,outcome,[8],inactive
Clc1ccc(Nc2nnc(Cc3ccncc3)c3ccccc23)cc1,outcome,[1],inactive
same,outcome,[8],inactive
same,AC50,[2],1.67 µM (active)
same,outcome,[3],inactive
same,outcome,[4],inactive
same,outcome,[5],inactive
same,outcome,[6],inactive
Cc1cncc(C)c1,outcome,[7],inactive
Nc1cc(Cl)c(-c2cc(Cl)c(N)cc2Cl)cc1Cl,outcome,[1],inactive
same,outcome,[8],inactive
CCCCCCCCCCCC[N+](C)(C)Cc1ccccc1,outcome,[1],inactive
same,outcome,[8],inactive
COC1=CC(=O)C[C@@H](C)[C@]12Oc1c(Cl)c(OC)cc(OC)c1C2=O,outcome,[1],inactive
same,outcome,[8],inactive
same,outcome,[9],inactive
same,outcome,[2],inactive
same,outcome,[3],inactive
same,outcome,[4],inactive
same,outcome,[5],inactive
same,outcome,[6],inactive
FC(F)(F)C(F)(F)C(F)(F)Br,outcome,[7],inactive
same,outcome,[8],inactive
O=S(=O)(c1ccc(OCc2ccccc2)cc1)c1ccccc1O,outcome,[1],inactive
same,outcome,[8],inactive
C=C(c1ccc(C(=O)O)cc1)c1cc2c(cc1C)C(C)(C)CCC2(C)C,outcome,[8],inactive
COCN(COC)c1nc(N(COC)COC)nc(N(COC)COC)n1,outcome,[7],inactive
same,outcome,[2],inactive
same,outcome,[3],inactive
same,outcome,[4],inactive
same,outcome,[5],inactive
same,outcome,[6],inactive
CN(CCO)S(=O)(=O)C(F)(F)C(F)(F)C(F)(F)C(F)(F)C(F)(F)C(F)(F)C(F)(F)C(F)(F)F,outcome,[1],inactive
same,outcome,[2],inactive
same,outcome,[3],inactive
same,outcome,[4],inactive
same,outcome,[5],inactive
same,outcome,[6],inactive
CCO[Si](C)(C)OCC,outcome,[7],inactive
CCCCC(CC)C(=O)OCCOCCOCCOCCOC(=O)C(CC)CCCC (stereo not given),outcome,[1],inactive
same,AC50,[9],13.6 µM (active)
same,outcome,[2],inactive
same,outcome,[3],inactive
same,outcome,[4],inactive
same,AC50,[5],11.4 µM (active)
same,outcome,[6],inactive
O=C1OC(=O)c2cc(-c3ccc4c(c3)C(=O)OC4=O)ccc21,outcome,[8],inactive
OCC(CO)(CBr)CBr,outcome,[1],inactive
same,outcome,[8],inactive
same,outcome,[2],inactive
same,outcome,[3],inactive
same,outcome,[4],inactive
same,outcome,[5],inactive
same,outcome,[6],inactive
O=C(O)CCC(F)(F)C(F)(F)C(F)(F)C(F)(F)C(F)(F)F,outcome,[1],inactive
same,outcome,[7],inactive
same,outcome,[2],inactive
same,outcome,[3],inactive
same,outcome,[4],inactive
same,outcome,[5],inactive
same,outcome,[6],inactive
CCCCCCCCCCCCOS(=O)(=O)O,outcome,[2],inactive
same,outcome,[3],inactive
same,outcome,[4],inactive
same,outcome,[5],inactive
same,outcome,[6],inactive
CC1CCC(C(=O)O)CC1 (stereo not given),outcome,[1],inactive
same,outcome,[8],inactive

# From PubChem BioAssay (EPA / NIEHS)
